SARS PLP yeast – blocks SARS-CoV papain-like protease in a yeast assay. S. cerevisiae expressing SARS-CoV PLpro, growth rescue. Potency, µM (top dose mostly 32.9 µM), for the others: top-dose activity, positive = growth rescue, actives largely listed as activators. hit rate 0.19% among 330,000. AID 485353; note: potency is the fitted concentration of half-maximal effect; 0% is about no effect; nearly all actives have a fitted effect of over 55% in size
Shiga inhibitor – Shiga toxin inhibition; Vero cells, Shiga toxin protein synthesis inhibition reporter; inhibition, % at 38.7 µM; hit rate 9.2% among 290,000; AID 2315; in the data active = inhibition mostly above about 28%, no sharp cut-off; inactive = mostly below about 43%; note: 0% is about no effect
NS1 function inh – blocks influenza NS1 protein function; Potency, µM (highest dose often 46.1 µM), without a hit: at the top dose activity, positive = more growth; hit rate 0.4% among 270,000; AID 2326; note: potency is the fitted concentration of half-maximal effect; actives are rising curves; nearly all actives have a fitted effect of over 50% in size
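Compounds were scored for reversing the slow growth caused by influenza A NS1 in S. cerevisiae, measured by optical density at 600 nm. Assay medium contained 2% galactose at pH 6.0; NS1-free yeast of the same strain were the positive control.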
CHX counter – counter-screen hit for Shiga toxin inhibitors, cycloheximide; hit rate 12% among 300,000; cell reporter, cycloheximide protein synthesis inhibition counterscreen; AID 2314; max response, %; in the data active = max response mostly above about 13%, no sharp cut-off; inactive = mostly below about 14%; note: read at 38.3 µM for the half of the compounds with a filed dose; 0% is about no effect
An asterisk follows results filed as active; u = inconclusive; x = not tested or not shown. Most compounds without a hit are left out; they make up all but 12% or so of the library. Unless noted, calls come from the whole dose curve.

SMILES	SARS PLP yeast	Shiga inhibitor	NS1 function inh	CHX counter
O=C(O)c1ccc(C(=O)Nc2ccc(F)cc2)cc1	-1.5%	x	x	x
CCOC(=O)/C(C#N)=C/c1cn(CCC(=O)O)nc1-c1ccc(Cl)cc1	10.4%	-12.2	7.3%	-1.5
CCc1ccc(/C=c2\s/c(=C\C(=O)C(C)(C)C)[nH]c2=O)cc1	-27.9%	-27.9	-92.7%	18.0
CC1(C)Oc2ccc(C(=O)Nc3ccccc3)cc2N(CC#N)C1=O	1.3%	38.1*	-5.3%	17.5*
COc1cc(NCc2ccccc2O)c2ncccc2c1	-2.7%	28.4	u	20.2*
O=C(Nc1cccc(Cl)c1)c1ccc(F)c(S(=O)(=O)NCc2ccc3c(c2)OCO3)c1	-15.1%	-0.7	14.4%	21.1*
Cc1ccc2ncccc2c1	-8.3%	x	x	x
Brc1ccc2nc(N3CCN(c4ccccc4)CC3)sc2c1	-1.9%	155.7*	x	47.4*
CCCN1CNC(=S)N(c2ccccc2OCC)C1	-2.5%	-4.2	4.5%	-1.6
c1ccc(-c2nc3ccccc3o2)nc1	-4.8%	51.1*	-5.0%	42.2*
CCN(C(=O)COC(=O)c1cccnc1Nc1ccccc1F)C1CCS(=O)(=O)C1 (stereo not drawn)	-3.4%	53.5*	-8.1%	62.4*
CCCCOc1ccc2ccccc2c1C=O	-11.9%	67.7	-134.5%	31.6*
CN(C)c1nc(-c2ccccc2)c2cc(Cl)ccc2n1	u	-4.1	0.3%	-1.0
Cc1csc(SCC(=O)Nc2cc([N+](=O)[O-])ccc2F)n1	-1.3%	x	x	x
O=C(Nc1ccc(F)cc1)Nc1nnc(-c2ccco2)s1	0.4%	112.0*	x	52.6*
CCCCCC(=O)c1c(O)cc(OC)c(Cl)c1O	x	92.6*	x	26.2*
COc1cc(/C=c2\sc3n(c2=O)C(c2ccccc2)C(c2ccccc2)=NN=3)ccc1O (stereo not drawn)	17.9%	-22.1	2.7%	-3.6
O=C(Nc1ccccc1)Nc1ccc(C(=O)N2CCCC2)cc1	-4.2%	44.5*	-3.3%	19.0*
O=C(Nc1ccc2c(c1)OCO2)c1c(F)cccc1F	-7.7%	74.8*	13.3%	33.4*
Cc1ccc(CCNC(=O)c2cccc(N3CCCC3=O)c2)cc1	-3.0%	66.0*	6.3%	21.6
COC(=O)c1sccc1NC(=O)Nc1cccc(F)c1	-1.8%	51.1	x	9.4*
Cc1cc(C)nc(Nc2n[nH]c(-c3ccc(N)cc3)n2)n1	-7.0%	72.4*	-1.0%	35.6*
COc1cccc(NC(=O)c2cnc(SC)nc2)c1	-3.4%	27.0	-10.1%	21.3*
CC(=O)c1c(C)nc(Nc2nc(C)c3cc(C)ccc3n2)nc1C	7.3%	55.5*	x	18.1
Oc1cccc2cccnc12	-39.0%	1.7	-19.4%	-2.8
SMILES	SARS PLP yeast	Shiga inhibitor	NS1 function inh	CHX counter
N#Cc1ccc(COC(=O)c2cc(=O)c3ccccc3o2)cc1	-0.9%	-5.1	x	2.2
COc1ccc(Nc2nc(-c3cc4cccc(OC)c4oc3=O)cs2)cc1	8.9%	29.6	15.6%	21.2*
Cc1ccc(OCCOc2ccc(Cl)cc2Cl)c([N+](=O)[O-])n1	-5.0%	106.0*	-5.1%	52.0*
COc1ccc(CC2SC(=Nc3ccc(F)cc3)NC2=O)cc1 (stereo not drawn)	0.2%	-8.2	x	-0.7
O=C(N/N=C\C=C\c1ccc([N+](=O)[O-])o1)c1cccs1	-6.5%	100.1*	-45.2%	32.7*
COc1ccc(OC)c(N2Cc3ccccc3C2)c1	10.0%	3.3	u	-1.4
c1csc(-c2nc3ccccc3[nH]2)c1	-48.6%	65.2*	-37.0%	36.0*
CC(=O)Nc1cccc(-n2c(=O)n(Cc3ccccc3)c(=O)c3[nH]cnc32)c1	-1.0%	-5.7	-1.1%	-3.5
CCOC(=O)c1ccc2c(c1)nc(COc1ccc(OC)cc1)n2CC	0.0%	-12.4	-78.8%	-4.2
COc1ccc(OC)c2sc(N3CCN(c4ccccc4)CC3)nc12	x	x	0.9%	x
O=C(CCCOc1ccccc1)N1CCN(c2ccccc2)CC1	16.4%	35.0	-47.8%	21.8
O=C1CCCN1CCC(=O)N1CCCC(Nc2ccc(F)c(F)c2)C1 (stereo not drawn)	-0.8%	32.7*	1.2%	12.9
Cc1cccc(C)c1N=C1NN=C(c2ccccc2F)CS1	27.0%	13.9	3.1%	6.7
c1ccc(-c2nc(CSc3n[nH]c(-c4cccs4)n3)cs2)cc1	-25.8%	-1.3	-47.5%	10.5
CN(c1cccc(NC(=O)c2ccc(C(C)(C)C)cc2)c1)S(C)(=O)=O	-0.8%	41.8	0.7%	43.4*
Cc1ccc(S(=O)(=O)N(C)CC(=O)N2CCCC2)cc1	0.8%	1.4	1.1%	-0.3
Cc1cccc(NC(=O)/C(C#N)=C/c2ccccc2O)n1	0.2%	77.8*	-5.9%	39.6*
CC1(c2ccccc2Br)NC(=O)N(CC(=O)NC2CCCCC2)C1=O (stereo not drawn)	-9.8%	x	x	x
NS(=O)(=O)c1ccc(CCNC(=O)c2ccc3ccccc3n2)cc1	-1.7%	45.0*	-2.5%	33.7*
CCOC(=O)C1(Cc2cccc(Cl)c2)CCCN(C(=O)c2ccnn2C)C1 (stereo not drawn)	-1.2%	40.6*	-6.4%	49.6*
Cc1cc(OCc2nc(-c3ccncc3)no2)cc(C)c1Cl	-0.9%	-30.2	-5.5%	-1.8
CC1(C)CC(=O)C/C(=N/Nc2nc3ccccc3s2)C1	-1.2%	43.4*	x	40.1*
Cc1nc(Nc2ccc(S(=O)(=O)N3CCCCC3C)cc2)c2nnn(Cc3ccccc3)c2n1 (stereo not drawn)	18.8%	-6.6	-3.6%	0.7
c1ccc2nc(-c3ccc(-n4ccnc4)cc3)ccc2c1	-6.5%	61.5*	-53.3%	34.5*
Cc1cccc(NC(=O)CNC(=O)CSc2nnc(C(F)(F)F)n2C)c1C	6.0%	x	x	x
SMILES	SARS PLP yeast	Shiga inhibitor	NS1 function inh	CHX counter
N#Cc1ccc(-c2csc(NC(=O)c3ccc(N4C(=O)CCC4=O)cc3)n2)cc1	-0.3%	-4.8	7.0%	6.6
CC(C)n1c2ccccc2c2nnc(SCC(=O)Nc3ccccc3C(=O)O)nc21	0.6%	-15.6	x	-4.3
CC1Cc2ccccc2N1C(=O)CSc1ccccc1 (stereo not drawn)	-3.6%	97.8	2.4%	50.8*
CC(C)Cc1nc2ccccc2n1CCc1ccccc1	-15.3%	-15.5	-19.0%	-6.2
COc1ccc(CCNC(=S)Nc2ccc(S(=O)(=O)Nc3ncccn3)cc2)cc1OC	2.1%	-1.7	0.5%	-3.2
CC(NC(=O)C1CCN(S(=O)(=O)c2cccs2)CC1)c1cccc(Cl)c1 (stereo not drawn)	3.4%	x	x	x
Cc1ccc(Nc2nc3ccccc3c(=O)[nH]2)cc1C	2.2%	36.4*	x	37.5*
CC(=O)c1cccc(NC(=O)c2cc(-c3ccc(F)cc3)on2)c1	-2.9%	-4.6	3.1%	-0.8
COc1ccc(C(=O)CC(c2ccccc2)S(=O)(=O)c2ccc(C)cc2)cc1 (stereo not drawn)	-1.7%	-11.5	-2.1%	-3.1
Cc1ccc(N/C=C/C(=O)c2cccs2)cc1C	-0.2%	31.9	x	31.2*
CCC1CSC(Nc2ccc(C(=O)/C=C/c3ccc(Oc4ccccc4)cc3)cc2)=N1 (stereo not drawn)	-22.8%	30.3*	19.3%	47.1*
Cc1cccc(Nc2ncnc3ccccc23)c1	-8.2%	29.6	-18.9%	34.5*

From PubChem BioAssay
